Measured values as given in PubChem BioAssay.
Values joined by “and” are separate entries in the source; they are usually repeats but may differ in a detail not shown here. Equal values may be shown once. Active and inactive are the calls of the source. No rule for the calls is given here.

Target: Cellular tumor antigen p53 (Homo sapiens) (UniProt P04637)
Assay: GFP-p53 level modulators in HPV16+ cells – imaging, known kinase inhibitor set, EGFP/DsRed ratio (AID 1053116);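 also: test concentration not given here; cells exposed to compounds for 24 h at 37 °C before reading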
Settings: GFP-p53 stability, stronger effect = higher value; EGFP object count: measured here: GFP-p53 positive objects count

Chain of Cellular tumor antigen p53 (Homo sapiens) (P04637 whole entry, looked up): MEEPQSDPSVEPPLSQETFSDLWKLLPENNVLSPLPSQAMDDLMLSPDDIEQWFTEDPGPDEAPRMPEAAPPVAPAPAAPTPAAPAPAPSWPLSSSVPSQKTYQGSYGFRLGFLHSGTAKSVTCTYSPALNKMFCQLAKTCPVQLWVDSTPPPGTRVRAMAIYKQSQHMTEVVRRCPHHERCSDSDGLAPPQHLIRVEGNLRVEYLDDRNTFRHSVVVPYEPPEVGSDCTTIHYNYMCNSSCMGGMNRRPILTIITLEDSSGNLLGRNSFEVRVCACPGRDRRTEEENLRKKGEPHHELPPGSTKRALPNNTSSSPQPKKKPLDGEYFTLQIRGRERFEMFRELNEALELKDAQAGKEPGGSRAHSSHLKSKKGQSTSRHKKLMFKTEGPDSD

| Structure (SMILES) | EGFP/DsRed ratio | EGFP object count |
| --- | --- | --- |
| Cc1cc(-c2ccco2)cc(C)c1/C=C/c1cncc(-c2nn[nH]n2)c1 | 0.0973 (inactive) | 3.5 |
| Cc1ccc(Nc2ccnc(Nc3cccc(C(N)=O)c3)n2)cc1O | 0.0254 (inactive) | 3 |
| Clc1ccc(CNc2nccc(-c3cnn4ncccc34)n2)cc1 | 0.0281 (inactive) | 1 |
| CCn1c(-c2nonc2N)nc2c(C#CC(C)(C)O)ncc(OC3CCNCC3)c21 | 0.266 (inactive) | 10.5 |
| O/N=C1/CCc2cc(-c3nc(C4CCNCC4)[nH]c3-c3ccncc3)ccc21 | 0.00487 (inactive) | 1 |
| COc1cccc(-n2ncc3c(N/N=C/c4cccc(F)c4)ncnc32)c1 | 0.0775 (inactive) | 5 |
| CCCN1CCC(Oc2cc(Nc3nc(Nc4cccc(F)c4C(N)=O)c4cc[nH]c4n3)c(OC)cc2Cl)CC1 | 0.575 (active) | 67.5 |
| CCOc1nccc2c1nc(-c1nonc1N)n2CC | 0.429 (inactive) | 4.5 |
| CCn1c(-c2nonc2N)nc2ccc(F)cc21 | 0.0296 (inactive) | 4 |
| COc1cc(/C=N/Nc2ncnc3c2cnn3Cc2ccccc2)ccc1O | 1.43 (active) | 100 |
| NS(=O)(=O)c1ccc(N=Cc2c(O)[nH]c3ccc4ncsc4c23)cc1 | 0.0629 (inactive) and 0.096 (inactive) | 2.5 and 4 |
| COc1cc2c(cc1Nc1nc(Nc3ccsc3C(N)=O)c3cc[nH]c3n1)N(C(=O)CN(C)C)CCC2(C)C | 0.0546 (inactive) | 3.5 |
| c1cnn2ncc(-c3ccnc(NCCCN4CCOCC4)n3)c2c1 | 0.248 (inactive) | 1.5 |
| Nc1nc(-c2ccccn2)c(-c2ccc3ncccc3n2)s1 | 0.114 (inactive) | 4 |
| COc1cc(C)c(NC(=O)CN(C)C)cc1Nc1nc(Nc2cccc(F)c2C(N)=O)c2cc[nH]c2n1 | 0.493 (inactive) | 21 |
| CN(c1ccc(NC(=O)Nc2c(Cl)cccc2Cl)cc1)c1ccnc(Nc2cccc(CS(C)(=O)=O)c2)n1 | 0.171 (inactive) | 4 |
| COC(=O)Nc1nc2ccc(Oc3ccc(NC(=O)Nc4cc(C(F)(F)F)ccc4F)cc3)cc2s1 | 0.414 (inactive) | 18.5 |
| Fc1ccc(-c2cc(C3CNNC3c3ccccn3)ccn2)cc1 (stereo not given) | 0.0511 (inactive) | 3 |

| Structure (SMILES) | EGFP/DsRed ratio | EGFP object count |
| --- | --- | --- |
| COC(=O)Nc1nc2ccc(Oc3ccc(NC(=O)Nc4cccc(Br)c4)cc3)cc2[nH]1 | 0.0884 (inactive) | 6.5 |
| CCC(=O)Nc1ccc(C)c(-c2ccc(C(=O)NCC3CC3)cc2)c1 | 0.0318 (inactive) | 3 |
| Cc1nc(-c2ccccc2)n2nc(NCCCN3CCOCC3)ncc12 | 0.201 (inactive) | 4.5 |
| COc1cccc(-n2nc(C)c3c(N/N=C(\C)c4ccncc4)ncnc32)c1 | 0.0826 (inactive) | 2 |
| N#Cc1ccc(Oc2nccc(-c3c(-c4ccc(F)cc4)ncn3C3CCNCC3)n2)cc1 | 0.00276 (inactive) | 1 |
| CCN1CCC(CC(=O)Nc2n[nH]c3nc(-c4cccs4)c(Br)cc23)CC1 | 0.138 (inactive) | 8.5 |
| FC(F)(F)CNc1nccc(-c2cnn3ncccc23)n1 | 0.0558 (inactive) | 2 |
| CCCN(CCS(C)(=O)=O)Cc1ccc(-c2ccc3ncnc(Nc4ccc(OCc5cccc(F)c5)c(Cl)c4)c3c2)o1 | 0.083 (inactive) | 4.5 |
| COc1cc(C)c(N(C)C(=O)CN(C)C)cc1Nc1nc(Nc2cccc(F)c2C(N)=O)c2cc[nH]c2n1 | 0.2 (inactive) | 5 |
| Nc1nccc(C#Cc2cncnc2Nc2ccc(OCc3cccc(F)c3)c(Cl)c2)n1 | 1.99 (active) | 313 |
| CN1CCC(n2cnc(-c3ccc(F)cc3)c2-c2ccnc(N)n2)CC1 | 0.024 (inactive) | 1.5 |
| COc1ccc(-c2nn3ncccc3c2-c2ccnc(Nc3ccc(Cl)c(C(F)(F)F)c3)n2)cc1 | 0.0806 (inactive) | 2.5 |
| COc1ccc(-c2coc3ncnc(N)c23)cc1 | 0.227 (inactive) | 4 |
| O=C(Nc1n[nH]c2cc(-c3ccc(F)cc3)ccc12)C1CC1 | 0.145 (inactive) | 3 |
| Fc1ccc(-c2nn3ncccc3c2-c2ccnc(Nc3ccc4c(c3)OCCO4)n2)cc1 | 0.08 (inactive) | 3 |
| CCn1c(-c2nonc2N)nc2c(C#CC(C)(C)O)nc(OCCNC)cc21 | 0.224 (inactive) | 10.5 |
| CCn1c(-c2nonc2N)nc2c(C#CCN)ncc(OCCCN)c21 | 0.152 (inactive) | 6 |
